Test results taken from PubChem BioAssay (Tox21).
Results filed as inconclusive are left out. Where a call stands in place of a potency, no number is given. A number with no mark means an inactive call. Activity calls are given as the source filed them. Calls follow the shape of the dose curve; as a rule, active = well fitted curve in the direction sought with a large enough effect in the repeat runs; inconclusive = weak or mixed curves; inactive = no such curve, though single readings can be large; an effect the other way counts as inactive or inconclusive.

assay: qHTS RealTime-Glo MT Cell Viability Assay in HEK293 cells - 8 hour (AID 1224887); conditions: RealTime-Glo luminescence; series mostly up to 76.8 µM; also: nearly all actives have a fitted effect of over 50% in size; also: potency is read from the fitted curve at half-maximal effect; as to activity change, negative = cytotoxicity: top concentration of the series differs between compounds
Summary of the method: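 Luminescence readout at each listed time point; HEK293, 600 cells/well, RealTime-Glo MT reagent added with cells; compounds pinned (23 nL in DMSO) after 5 h at 37 C; continuous culture at 37 C.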

Row | SMILES | Potency | activity change, negative = cytotoxicity
1 | Cc1ccc(-c2ccccc2)cc1 | inactive | –
2 | CC1=CCC(=C(C)C)CC1 | inactive | –
3 | C=Cc1ccccc1C=C | inactive | –
4 | CCc1oc2ccccc2c1C(=O)c1cc(I)c(O)c(I)c1 | inactive | –
5 | CC(C)CCCCCOC(=O)CCS | inactive | –
6 | NC[C@H]1O[C@H](O[C@H]2[C@H](O[C@@H]3O[C@H](CO)[C@@H](O)[C@H]3O)C(O)[C@H](N)C[C@@H]2N)[C@H](N)[C@@H](O)[C@@H]1O (some centres undefined) | – | -3.38% [at 6.97 µM]
7 | [Cu+] | inactive | –
8 | COc1cc2nc(N3CCN(C(=O)c4ccco4)CC3)nc(N)c2cc1OC | – | -21.9% [at 15.8 µM]
9 | CC(C(=O)O)c1ccc2c(c1)[nH]c1ccc(Cl)cc12 (centres undefined) | inactive | –
10 | Fc1ccc(C(c2ccc(F)cc2)N2CCNCC2)cc1 | inactive | –
11 | CCCCN(CCCC)CC(O)c1cc(Cl)cc2c1-c1ccc(Cl)cc1/C2=C/c1ccc(Cl)cc1 (centres undefined) | inactive | –
12 | O=c1[nH]c(=O)n([C@H]2C[C@H](O)[C@@H](CO)O2)cc1F | inactive | –
13 | Cc1cc(-c2ccc(N=Nc3cc(S(=O)(=O)O)c4ccccc4c3N)c(C)c2)ccc1N=Nc1cc(S(=O)(=O)O)c2ccccc2c1N | inactive | –
14 | O=C(O)c1cc(O)c2ccccc2c1O | 17.4 µM (active) | –
15 | CC(C)=CCNc1ncnc2c1ncn2[C@@H]1O[C@H](CO)[C@@H](O)[C@H]1O | inactive | –
16 | C#Cc1ccc(-c2ccccc2F)cc1 | inactive | –
17 | COc1ccc(NC(=O)CC(C)=O)cc1 | inactive | –
18 | CCCCNS(=O)(=O)c1ccc(C)cc1 | inactive | –
19 | CC1=Nc2ccccc2C1(C)C | inactive | –
20 | O=C(c1ccc(O)c(O)c1)c1ccc(O)cc1O | inactive | –
21 | COc1cccc(OC)c1C(=O)O | inactive | –
22 | Cc1cc(C)c(/C=C2\C(=O)Nc3ccccc32)[nH]1 | inactive | –
23 | CCC(=O)OC(=O)CC | inactive | –
24 | O=C1CCc2cc(OCCCCc3nnnn3C3CCCCC3)ccc2N1 | inactive | –
25 | CCOC(=O)c1ccc(C2CCC(NC[C@H](O)COc3ccc(O)c(NS(C)(=O)=O)c3)CC2)cc1 (some centres undefined) | 20.2 µM (active) | –

assay: A CellTox Green Cytotoxicity Assay to monitor cytotoxicity in HEK293 cells - 16 hour (AID 1224888); conditions: CellTox Green fluorescence; series mostly up to 76.8 µM; also: nearly all actives have a fitted effect of over 35% in size
Summary of the method: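 Read-out: fluorescence of a cell-impermeant cyanine dye staining DNA of dead cells, proportional to cytotoxicity. HEK293, 600 cells/well with reagent, compound (23 nL DMSO) added after 5 h; reads at 0, 8, 16, 24, 32, 40 h.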

Row | SMILES | Potency | activity change
26 | Cc1ccc(-c2ccccc2)cc1 | inactive | –
27 | CC1=CCC(=C(C)C)CC1 | inactive | –
28 | S=C([S-])NCCNC(=S)[S-].S=C([S-])NCCNC(=S)[S-].[Mn+2].[Zn+2] | inactive | –
29 | C=Cc1ccccc1C=C | inactive | –
30 | COC(=O)Nc1nc2ccc(C(=O)c3ccccc3)cc2[nH]1 | inactive | –
31 | CCc1oc2ccccc2c1C(=O)c1cc(I)c(O)c(I)c1 | inactive | –
32 | CC(C)CCCCCOC(=O)CCS | inactive | –
33 | CCOC(=O)NNc1ccc(N(CC)CC(C)O)nn1 (centres undefined) | inactive | –
34 | NC[C@H]1O[C@H](O[C@H]2[C@H](O[C@@H]3O[C@H](CO)[C@@H](O)[C@H]3O)C(O)[C@H](N)C[C@@H]2N)[C@H](N)[C@@H](O)[C@@H]1O (some centres undefined) | – | -6.01% [at 6.97 µM, hits give high values]
35 | [Cu+] | inactive | –
36 | O=S(=O)(O)c1ccc(N=Nc2c(O)ccc3ccccc23)cc1 | inactive | –
37 | COc1cc2nc(N3CCN(C(=O)c4ccco4)CC3)nc(N)c2cc1OC | – | 1.13% [at 15.8 µM, hits give high values]
38 | CC(C(=O)O)c1ccc2c(c1)[nH]c1ccc(Cl)cc12 (centres undefined) | inactive | –
39 | Fc1ccc(C(c2ccc(F)cc2)N2CCNCC2)cc1 | inactive | –
40 | CCCCN(CCCC)CC(O)c1cc(Cl)cc2c1-c1ccc(Cl)cc1/C2=C/c1ccc(Cl)cc1 (centres undefined) | inactive | –
41 | C#C[C@]1(OC(C)=O)CC[C@H]2[C@@H]3CCC4=C[C@@H](OC(C)=O)CC[C@@H]4[C@H]3CC[C@@]21C | inactive | –
42 | CC1(C)CC(O)CC(C)(C)N1 | inactive | –
43 | O=c1[nH]c(=O)n([C@H]2C[C@H](O)[C@@H](CO)O2)cc1F | inactive | –
44 | Cc1cc(-c2ccc(N=Nc3cc(S(=O)(=O)O)c4ccccc4c3N)c(C)c2)ccc1N=Nc1cc(S(=O)(=O)O)c2ccccc2c1N | inactive | –
45 | COC(C)=O | inactive | –
46 | O=C(O)c1cc(O)c2ccccc2c1O | inactive | –
47 | OC/C=C/CO | inactive | –
48 | Nc1ccc(C(=O)O)c(O)c1 | inactive | –
49 | C/C=C/C=C/COC(=O)C(C)C | inactive | –
50 | CCCCCCOC(=O)C(C)CC (centres undefined) | inactive | –
51 | CC(C)=CCNc1ncnc2c1ncn2[C@@H]1O[C@H](CO)[C@@H](O)[C@H]1O | inactive | –
52 | C#Cc1ccc(-c2ccccc2F)cc1 | inactive | –
53 | CCCCNS(=O)(=O)c1ccc(C)cc1 | inactive | –
54 | CC1=Nc2ccccc2C1(C)C | inactive | –
